From PubChem BioAssay come the findings set out here.

Activity calls are given as the source filed them.

The nature of assay [1]: small molecules captured by biotinylated probe aFSTL3 – biochemical, small-molecule microarray, fluorescence 635/667, stem cell growth factor project, primary screen (AID 1064).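 Also: measures binding of the biotinylated anti-FSTL3 antibody to printed compounds.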 Particulars: higher = more signal.
Assay [2] in a line: binders from COS7 lysate, DM2A8 probe, primary screen, torsin A project, cell lysate, small-molecule microarray, fluorescence 635/667 (AID 1065). Particulars: higher = more signal, COS7 lysate expressing mutant human TOR1A.
Assay [3] is described as follows: small molecules captured by biotinylated probe aFGF2 – biochemical, small-molecule microarray, fluorescence 635/667, stem cell growth factor project, primary screen (AID 1067).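 Also: measures binding of biotinylated aFGF2 protein to printed compounds on slides; z-score merges feature fluorescence and signal-to-noise across triplicate slides.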 Particulars: higher = more signal.
A short description of assay [4]: small molecules captured by biotinylated probe aFGF10 – biochemical, small-molecule microarray, fluorescence 635/667, stem cell growth factor project, primary screen (AID 1071).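 Also: score merges 667 nm spot intensity and signal to noise from triplicate slides.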 Particulars: higher = more signal.
Assay [5] deals with Neurogenic locus notch homolog protein 2 (Homo sapiens) (UniProt Q04721). As to the kind of experiment: small molecules binding Notch2 protein – biochemical, small-molecule microarray, 635 nm fluorescence, stem cell growth factors, primary screen (AID 1073). Particulars: higher = more signal.
Sequence of Neurogenic locus notch homolog protein 2 (Homo sapiens) (Q04721 whole entry, looked up, canonical isoform): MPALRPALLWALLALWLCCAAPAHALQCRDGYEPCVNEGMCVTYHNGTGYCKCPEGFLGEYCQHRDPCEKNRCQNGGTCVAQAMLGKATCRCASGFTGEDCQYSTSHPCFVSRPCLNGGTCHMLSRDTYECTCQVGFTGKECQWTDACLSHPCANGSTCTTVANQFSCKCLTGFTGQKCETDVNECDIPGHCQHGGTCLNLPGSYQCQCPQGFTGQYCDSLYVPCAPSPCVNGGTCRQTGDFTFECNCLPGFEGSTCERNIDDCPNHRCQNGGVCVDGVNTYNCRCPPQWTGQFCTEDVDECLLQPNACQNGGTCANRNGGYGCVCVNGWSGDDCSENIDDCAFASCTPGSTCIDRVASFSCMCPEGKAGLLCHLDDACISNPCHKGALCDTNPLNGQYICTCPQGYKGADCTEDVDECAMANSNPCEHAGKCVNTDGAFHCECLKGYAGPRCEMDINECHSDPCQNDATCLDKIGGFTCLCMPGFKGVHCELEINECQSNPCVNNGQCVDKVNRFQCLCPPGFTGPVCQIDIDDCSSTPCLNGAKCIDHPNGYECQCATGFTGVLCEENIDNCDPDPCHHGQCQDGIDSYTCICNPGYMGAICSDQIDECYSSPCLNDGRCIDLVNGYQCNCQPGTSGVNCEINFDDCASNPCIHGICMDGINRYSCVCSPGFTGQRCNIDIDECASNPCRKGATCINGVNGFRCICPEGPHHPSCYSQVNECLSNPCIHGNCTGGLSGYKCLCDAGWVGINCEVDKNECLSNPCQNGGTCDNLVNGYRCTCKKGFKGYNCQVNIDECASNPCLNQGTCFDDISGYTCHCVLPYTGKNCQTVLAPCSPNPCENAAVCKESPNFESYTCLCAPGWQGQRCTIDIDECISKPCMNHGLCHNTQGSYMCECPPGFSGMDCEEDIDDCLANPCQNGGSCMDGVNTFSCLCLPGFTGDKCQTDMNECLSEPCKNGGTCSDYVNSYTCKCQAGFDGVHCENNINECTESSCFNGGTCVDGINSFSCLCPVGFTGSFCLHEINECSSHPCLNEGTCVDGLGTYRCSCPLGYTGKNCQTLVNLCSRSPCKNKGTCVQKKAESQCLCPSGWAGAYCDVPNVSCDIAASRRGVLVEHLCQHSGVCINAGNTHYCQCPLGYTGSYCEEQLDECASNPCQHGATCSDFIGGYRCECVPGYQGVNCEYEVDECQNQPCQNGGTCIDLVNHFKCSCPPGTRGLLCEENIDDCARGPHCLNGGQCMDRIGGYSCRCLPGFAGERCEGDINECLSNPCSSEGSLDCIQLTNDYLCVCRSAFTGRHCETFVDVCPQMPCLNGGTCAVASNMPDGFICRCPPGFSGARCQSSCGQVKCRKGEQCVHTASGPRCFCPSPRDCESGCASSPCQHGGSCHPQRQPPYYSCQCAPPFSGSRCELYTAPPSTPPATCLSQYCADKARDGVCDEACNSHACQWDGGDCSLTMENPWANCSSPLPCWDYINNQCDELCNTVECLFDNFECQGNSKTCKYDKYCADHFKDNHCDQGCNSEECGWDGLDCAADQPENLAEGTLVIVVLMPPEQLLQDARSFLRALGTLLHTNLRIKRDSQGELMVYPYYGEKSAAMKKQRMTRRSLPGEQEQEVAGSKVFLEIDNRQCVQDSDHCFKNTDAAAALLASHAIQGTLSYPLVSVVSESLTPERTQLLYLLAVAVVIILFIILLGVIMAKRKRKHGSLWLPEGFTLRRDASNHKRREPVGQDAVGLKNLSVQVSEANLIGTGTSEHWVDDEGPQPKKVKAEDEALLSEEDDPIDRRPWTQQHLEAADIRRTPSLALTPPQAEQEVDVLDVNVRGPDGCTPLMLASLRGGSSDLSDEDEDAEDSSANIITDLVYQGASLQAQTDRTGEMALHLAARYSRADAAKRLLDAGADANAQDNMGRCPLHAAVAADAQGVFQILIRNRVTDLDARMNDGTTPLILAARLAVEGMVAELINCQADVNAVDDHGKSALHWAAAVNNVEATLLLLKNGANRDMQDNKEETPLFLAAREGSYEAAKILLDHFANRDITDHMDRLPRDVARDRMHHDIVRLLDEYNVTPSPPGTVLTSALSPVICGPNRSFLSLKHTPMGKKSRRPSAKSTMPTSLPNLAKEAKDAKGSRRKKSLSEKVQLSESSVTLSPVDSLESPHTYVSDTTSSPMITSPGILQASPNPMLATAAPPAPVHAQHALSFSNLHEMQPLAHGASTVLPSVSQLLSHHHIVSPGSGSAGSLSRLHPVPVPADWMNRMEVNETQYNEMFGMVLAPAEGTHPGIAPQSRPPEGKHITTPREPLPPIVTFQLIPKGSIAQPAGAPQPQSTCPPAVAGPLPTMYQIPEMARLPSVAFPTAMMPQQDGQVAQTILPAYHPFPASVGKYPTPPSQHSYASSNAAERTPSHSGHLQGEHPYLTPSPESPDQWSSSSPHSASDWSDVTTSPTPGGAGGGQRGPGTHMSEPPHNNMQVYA
In assay [6] the target is Pro-neuregulin-1, membrane-bound isoform (Homo sapiens) (UniProt Q02297). As to the kind of experiment: small molecules binding neuregulin-1 protein – biochemical, small-molecule microarray, fluorescence 635/667, psychiatric disease protein project, primary screen (AID 1075).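 Also: score combines 667 nm spot fluorescence with signal to noise.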 Particulars: NRG1 binding, 635 nm fluorescence, higher = more signal.
Sequence of Pro-neuregulin-1, membrane-bound isoform (Homo sapiens) (Q02297 whole entry, looked up, the tested form may be a part, canonical isoform): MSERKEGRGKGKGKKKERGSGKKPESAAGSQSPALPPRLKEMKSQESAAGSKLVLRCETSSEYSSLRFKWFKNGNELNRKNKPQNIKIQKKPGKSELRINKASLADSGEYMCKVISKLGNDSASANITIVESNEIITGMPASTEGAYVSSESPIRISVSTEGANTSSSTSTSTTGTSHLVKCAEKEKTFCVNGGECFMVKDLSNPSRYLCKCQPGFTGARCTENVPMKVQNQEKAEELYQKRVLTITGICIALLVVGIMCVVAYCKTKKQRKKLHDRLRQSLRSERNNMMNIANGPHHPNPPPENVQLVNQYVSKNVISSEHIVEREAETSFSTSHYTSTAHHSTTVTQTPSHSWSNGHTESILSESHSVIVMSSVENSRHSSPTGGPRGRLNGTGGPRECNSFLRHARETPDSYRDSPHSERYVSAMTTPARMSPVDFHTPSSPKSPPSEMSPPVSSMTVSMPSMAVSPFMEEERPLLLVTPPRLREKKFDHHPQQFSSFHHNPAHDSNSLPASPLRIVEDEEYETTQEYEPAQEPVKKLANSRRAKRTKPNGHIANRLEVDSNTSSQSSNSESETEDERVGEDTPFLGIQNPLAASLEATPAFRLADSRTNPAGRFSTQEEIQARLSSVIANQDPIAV
Assay [7] relates to Neuregulin-1 EGF-like domain. In words: small molecules binding NRG1 EGF domain – biochemical, small-molecule microarray, 635 nm fluorescence, primary screen (AID 1081).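 Also: binding of the protein to compounds printed on small-molecule microarray slides.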 Particulars: higher = more signal.
Assay [8] can be described thus: FRG1 expression reporter modulators in myotubes – cell-based, C2C12 myotubes, firefly/Renilla luciferase, luminescence, FRG1 inhibition for FSHD, primary screen (AID 1084). Particulars: FRG1 promoter luciferase, higher = more signal, called active from +8 up or from −8 down.
The nature of assay [9]: small molecules captured by biotinylated probe aFST – biochemical, small-molecule microarray, fluorescence 635/667, stem cell growth factor project, primary screen (AID 1086).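 Also: score merges 667 nm fluorescence with signal-to-noise of each printed compound spot.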 Particulars: higher = more signal.
Assay [10] is described as follows: binders of probe aHhip on microarray, primary screen, stem cell growth factor project, biochemical, small-molecule microarray, fluorescence 635/667 (AID 1087).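 Also: score merges spot fluorescence at 667nm with spot signal to noise ratio.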 Particulars: higher = more signal.

For the compound `COC(=O)CC=C[C@@H](C)[C@@H](C=NOC(C)CN1CCCc2nc(C)c(C)cc21)OC` (stereo not given in full), the composite z-score in assay [1] is -0.111; in assay [2], 0.382; in assay [3], -0.121; in [4], 0.354; in assay [5] it was 0.401; in assay [6], -0.171. Further, the composite z-score in assay [7] is 0.375; in assay [9], 0.0017; in [10], -0.0237. In addition, in assay [8], the z-score was 0.422 (inactive).

Regarding `CCC1=NOC(CCC2CC(OC(=O)NCc3cccc4c3OCO4)CC3(CCCC(COC(=O)NCCc4ccccc4OC)O3)O2)C1` (stereo not given), the composite z-score in assay [1] was -0.173; in [2] it was 0.13; in assay [3], -0.0466; in assay [4], 0.504; in assay [5], 0.608; in assay [6], 0.796. The composite z-score was 0.793 in assay [7], 0.243 in assay [9] and -0.151 in assay [10]. In addition, the z-score in assay [8] was 1.02 (inactive).

Turning to `CCOC(=O)[C@H](Cc1ccccc1)NC(=O)CCC1CC(OC(=O)NCc2cccc3ccccc23)CC2(CCCC(COC(=O)NCCC(C)C)O2)O1` (stereo not given in full), the composite z-score in assay [1] was -0.499; in assay [2] it was 0.283; in [3], -0.0895; in assay [4] it was 0.0687; in assay [5] it was -0.756; in [6], -0.348. The composite z-score in [7] is 0.751; in [9], -0.219; in assay [10], -0.0994. Moreover, in assay [8], the z-score is 1.41 (inactive).

With `CO[C@H]1COC(=O)[C@@H](Cc2ccccc2)NC(=O)[C@@H](C)COC(=O)CCC[C@@H]1C`, the composite z-score in assay [1] was -0.388; in [2] it was 0.433; in [3], -0.0319; in assay [4], 0.286; in [5], 0.106; in [6], -0.203. Further, the composite z-score is -0.361 in assay [7], 0.23 in [9] and -0.0391 in assay [10]. Moreover, in assay [8], the z-score is -0.224 (inactive).

`CO[C@H]1COC(=O)[C@@H]2CCCN2C(=O)CC=C[C@@H](C)[C@H](OC)COC(=O)[C@@H](OCc2ccccc2)C=C[C@@H]1C`: the composite z-score is -0.466 in assay [1]; 1.29 in assay [2]; -0.175 in assay [3]; -0.477 in [4]; -0.624 in assay [5]; -0.233 in [6]. Besides, the values for the composite z-score in assay [7], in assay [9] and in [10] were 0.269, 0.317 and 0.176, respectively. The z-score in assay [8] is -0.0576 (inactive).

For the compound `CCCCc1nc2c(c3c1C[C@H](C)OC3)CN(CCOc1ccccc1)CC2`, the composite z-score in assay [1] is -0.43; in assay [2] it was 0.575; in assay [3], -0.149; in assay [4], 0.414; in assay [5], 0.882; in assay [6], 0.363. For the same compound, the composite z-score was found to be 0.881 in [7], 0.192 in assay [9] and 0.213 in assay [10]. The z-score in assay [8] was -1.55 (inactive).

Consider `COC(=O)[C@H](C)NC(=O)CCC1CC(OC(=O)NCc2ccc3c(c2)OCO3)CC2(CCCC(COC(=O)NCC3CCCCC3)O2)O1` (stereo not given in full), for which the composite z-score in assay [1] was -0.632; in [2] it was 0.0369; in assay [3], -0.0158; in [4], 0.847; in [5] it was 1.08; in assay [6], 0.586. Further, the composite z-score in [7] was 1.18; in [9], 0.315; in assay [10], 0.231. The z-score in assay [8] was 0.0762 (inactive).

On to `CC(C)CON=C1C[C@@H](O)[C@@H](O)[C@@H]2[C@@H]3C(=O)N(C4CCCCC4)C(=O)[C@@H]3CC[C@H]12`, for which the composite z-score was -0.475 in [1]; 0.6 in assay [2]; -0.0383 in assay [3]; 0.848 in [4]; 1.14 in [5]; 0.936 in assay [6]. Besides, the composite z-score in assay [7] is 0.743; in [9], 0.272; in [10] it was -0.169. Besides, the z-score in assay [8] is -0.276 (inactive).

Turning to `CON=CC[C@@H]1C=C[C@H](OC(C)=O)[C@@H](COC(C)=O)O1`, the composite z-score in assay [1] was -0.043; in assay [2], 0.0682; in assay [3], -0.0006; in [4], 0.119; in assay [5], 0.255; in assay [6], -0.189. For the same compound, the composite z-score was -0.686 in [7], 0.143 in assay [9] and 0.151 in assay [10]. In assay [8], the z-score was 0.41 (inactive).

With `O=C(NN=C1C[C@@H](O)[C@@H](O)[C@@H]2[C@@H]3C(=O)N(C[C@@H]4CCCO4)C(=O)[C@@H]3CC[C@H]12)OCc1ccccc1`, the composite z-score in assay [1] was 0.0589; in assay [2] it was 0.349; in [3], -0.118; in assay [4], -0.0255; in assay [5], -0.248; in [6] it was -0.117. The figures for the composite z-score in [7], in [9] and in assay [10] were -0.637, 0.556 and -0.0994, respectively. Also, the z-score in assay [8] is -0.361 (inactive).

For the compound `CCOC(=O)[C@H](Cc1ccccc1)NC(=O)CCC1CC(OC(=O)NCCc2ccc(F)cc2)CC2(CCCC(COC(=O)NCCc3ccc(Cl)cc3)O2)O1` (stereo not given in full), the composite z-score in [1] was -0.431; in assay [2], -0.0057; in assay [3] it was -0.0523; in assay [4], 0.248; in assay [5] it was 0.622; in assay [6], 0.843. Further, the composite z-score in [7] turned out to be 0.872; in [9] it was 0.233; in [10], 0.0623. In addition, in assay [8], the z-score was 0.301 (inactive).

Take `Cc1cc2c(nc1C)CCCCN2CC(C)ON=C1[C@H]2CCn3c(=O)n(-c4ccccc4)c(=O)n3[C@H]2[C@H](O)[C@@H]2O[C@H]12` (stereo not given in full): the composite z-score in assay [1] was -0.455; in assay [2], 0.288; in assay [3] it was 0.0051; in [4], 0.756; in [5], 0.942; in assay [6] it was -0.349. For the same compound, the composite z-score in assay [7] is 0.8; in [9], 0.557; in assay [10], -0.0346. The z-score in [8] is -0.446 (inactive).

For `CC(=O)OC[C@H]1O[C@H](CC=NO[C@H](C)c2cn([C@H](CO)Cc3ccccc3)nn2)C=C[C@@H]1OC(C)=O`, the composite z-score in assay [1] was -0.789; in assay [2] it was 0.379; in [3] it was -0.087; in assay [4] it was 0.541; in assay [5] it was 0.911; in assay [6], 1.33. Moreover, the composite z-score is 0.711 in [7], 0.246 in assay [9] and -0.201 in assay [10]. Further, the z-score in assay [8] was 0.235 (inactive).

Turning to `COc1cccc([C@H]2Oc3ccc(OC)cc3C(=NO[C@@H]3O[C@H](COC(C)=O)[C@@H](OC(C)=O)[C@H](OC(C)=O)[C@H]3OC(C)=O)[C@@H]2O)c1`, the composite z-score in [1] was -0.533; in assay [2], 0.974; in assay [3], -0.116; in [4] it was 0.326; in assay [5] it was 0.842; in assay [6], -0.62. Also, the composite z-score was -0.782 in assay [7], 0.198 in [9] and 0.0972 in [10]. Besides, the z-score in assay [8] is 1.59 (inactive).

In the case of `CCOC(=O)NN=C1C[C@@H](O)[C@@H](O)[C@@H]2[C@@H]3C(=O)N(Cc4ccc5c(c4)OCO5)C(=O)[C@@H]3CC[C@H]12`, the composite z-score in [1] was -0.428; in assay [2], 0.0687; in assay [3], -0.113; in [4] it was -0.388; in [5], -0.434; in assay [6] it was 0.279. The composite z-score in [7] was 0.678; in assay [9], 0.625; in assay [10] it was -0.0645. Also, the z-score in [8] is 0.855 (inactive).

`CC(C)=CCCC(C)=CCON=C1C[C@@H](O)[C@@H](O)[C@@H]2[C@@H]3C(=O)N(c4ccc(F)cc4F)C(=O)[C@@H]3CC[C@@H]12`: the composite z-score was -0.245 in [1]; 0.87 in assay [2]; -0.116 in assay [3]; 0.546 in assay [4]; -0.205 in assay [5]; 0.895 in [6]. In addition, the results for the composite z-score in assay [7], in assay [9] and in [10] were 0.314, 0.356 and 0.0505, respectively. For the same compound, in assay [8], the z-score was 0.656 (inactive).
